Source: PubChem BioAssay (NCI)
This is part of a sample that, as a whole, favours compounds with a hit. Of some 83,000 tested, about 20% had one in any assay.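 Step 1: grow cells in 96-well plates. Step 2: add test compound at a single concentration. Step 3: incubate 48 h. Step 4: record percent growth.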 The source made the active and inactive calls.

system: NCI-H460 lung; experiment: NCI-60 one-dose screen, 48 h (100 = growth as untreated, 0 = no growth, -100 = all killed); conditions: 10 µM unless noted
Experimental: Growth inhibition of the NCI-H460 human Non-Small Cell Lung tumor cell line is measured as a screen for anti-cancer activity. Cells are grown in 96 well plates and exposed to the test compound for 48 hours. Compounds are tested at a single concentration, which is 10^-5 M for most compounds. The reported endpoint is percent growth (GI% or GIPRCNT), where numbers from 0 - 100% represent growth inhibition, and numbers from -100% - 0 represent cell death. For example, a value of 40 represents 60% growth inhibition. A value of 0 means no net growth occurred over the course of the experiment. A value of -40 indicates 40% of cells at the beginning of the experiment died by the end of the experiment. A value of -100 means all cells are dead at the end of the experiment.
NCI-60 Human Tumor Cell Lines Screen was performed using the standard one-dose NCI protocol, which is described in more detail at https://dtp.cancer.gov/discovery_development/nci-60/default.htm.
Compounds with GIPRCNT values below 10 were considered active. Activity score was based on GIPRCNT using the following formula: […]
Score is 0 for GIPRCNT values of 100 or above, 50 for GIPRCNT values of 0, and 100 for GIPRCNT values of -100.

Structure (SMILES) | growth
O=S(=O)(NCCCNc1cc(-c2cn(-c3ccccc3)nc2-c2ccccc2)ccn1)c1ccc(C(F)(F)F)cc1 | 50.7% (inactive)
COc1cccc(/C=C2/C(=O)N(Cc3ccco3)SC2=S)c1OC | 102% (inactive)
O=C1O[C@H]([C@H](O)CO)C(O)=C1O | 104% (inactive)
O=C(/C=C\c1cccc([N+](=O)[O-])c1)c1ccccc1 | 87.7% (inactive)
CCCCCCNC(=O)Oc1ccc(/C(=C(\C)c2ccccc2)c2ccc(OCCN(CC)CC)cc2)cc1 | 7.03% (active)
COc1cc(OC)c(/C=C/C(=O)c2c(OC)cc(OC)cc2OC)c(OC)c1 | 5.86% (active)
Clc1cccc(Nc2nc(Nc3cnc4ccccc4c3)c3[nH]cnc3n2)c1 | 61.1% (inactive)
O=C(/C=C/c1cccc(Br)c1)c1ccccc1 | 104% (inactive)
O=C(O)c1cccc2c1-c1ccccc1C2=O | 105% (inactive)
O=c1c2cccc3c(NC4CCCCC4)ccc(c32)c2nc3ccccc3n12 | 34.7% (inactive)
O=[N+]([O-])c1cccc(-c2nc3sccn3c2-c2ccnc(NCCNS(=O)(=O)c3ccc(C(F)(F)F)cc3)n2)c1 | 33.4% (inactive)
C=C1CC2(OC1=O)C(=O)Nc1ccccc12 (stereo not given) | 77.8% (inactive)
Oc1c(Cl)cc(Cl)cc1CNc1nccnn1 | 109% (inactive)
Oc1cc(O)c2c(=S)cc(-c3ccc(Cl)cc3)oc2c1 | 21% (inactive)
Nc1ccc2c(c1)C(=O)NC2=O | 103% (inactive)
COc1ccc(CN(c2ccc(C)cc2)C2OC(=O)c3ccccc32)cc1OC (stereo not given) | 101% (inactive)
Cc1cc(OCc2ccc(C(F)(F)F)cc2)c2c(c1)C(=O)C=C(NCCN1CCCC1)C2=O | 43.9% (inactive)
COc1ccc2nc3cc(Cl)ccc3c(N3CCN(c4nccc(NCc5ccccc5)n4)CC3)c2c1 | 89.9% (inactive)
Cc1cc(N/N=C/c2nc(-c3ccc(Cl)cc3)oc2C)c2cc(Cl)ccc2n1 | -62.5% (active)
Cc1ccc(Nc2c(C(N)=O)cnc3ccc(-c4csc(N)n4)cc23)cc1 | 100% (inactive)

Structure (SMILES) | growth
COc1ccc2nc3cc(Cl)ccc3c(N3CCN(c4ccnc(N5CCN(C)CC5)n4)CC3)c2c1 | 64.7% (inactive)
COc1ccc(/C=N\NC(=O)c2ccncc2)cc1O | 109% (inactive)
CSc1ncnc2c1ncn2C1CCCO1 (stereo not given) | 105% (inactive)
CN1CCN(Cc2ccc(NC(=O)c3cncc(C#Cc4cncc5nccnc45)c3)cc2C(F)(F)F)CC1 | 34.5% (inactive)
COc1nc2c(cc1S(=O)(=O)c1ccccc1)CCc1c-2cnn1-c1ccc(Cl)cc1 | 99.2% (inactive)
O=C1/C(=C\c2cn(C(=O)c3ccc(Cl)cc3)c3ccccc23)c2ccccc2N1c1c(Cl)cccc1Cl | 111% (inactive)
O=C1c2cccnc2C(=O)c2c1c(C(=O)OCCN1CCOCC1)c1ccccn21 | -31.2% (active)
Cc1ccc(-c2nc(/C=N/Nc3cc(C)nc4ccc(Br)cc34)c(C)o2)cc1 | -81% (active)
O=C1CC(c2nc3ccccc3[nH]2)CN1C1CCCCC1 (stereo not given) | 109% (inactive)
Cn1c(=O)c2[nH]c(C(O)C(O)C(O)C(O)CO)nc2n(C)c1=O (stereo not given) | 107% (inactive)
CC(=O)OCC1OC(OC2=C(CC=C(Cl)Cl)C(=O)c3ccccc3C2=O)C(OC(C)=O)C(OC(C)=O)C1OC(C)=O (stereo not given) | 95.1% (inactive)
COc1ccc(-c2nn(-c3ccccc3)cc2/C=C2\SC(=O)NC2=O)cc1 | 97.5% (inactive)
C=C1CCC2C3(C)COC(c4ccc(SC)cc4)OC3CCC2(C)C1C/C=C1/C(=O)OCC1O (stereo not given) | 81.8% (inactive)
N#Cc1c2c(nc3n[nH]c(N)c13)CCCC2 | 108% (inactive)
CN(C)CCCC(=O)Nc1ccc(Cn2nnc3c2C(=O)c2nnn(Cc4ccc(NC(=O)CCCN(C)C)cc4)c2C3=O)cc1 | 31% (inactive)
CC[C@H](Nc1ncnc(N)c1C(N)=O)c1nc2cccc(NCc3ccc(C(=O)NO)cc3)c2c(=O)n1-c1ccccc1 | 79.5% (inactive)
O=C1/C(=C/c2ccccc2)CN(CCC(=O)N2C/C(=C\c3ccccc3)C(=O)/C(=C/c3ccccc3)C2)C/C1=C\c1ccccc1 | 84.7% (inactive)
CNCCCn1c2c(c3ccc([N+](=O)[O-])cc3c1=O)C(=O)c1cc(OC)cnc1-2 | -70.4% (active)
O=C(CCN1CCOCC1)Nc1ccc(Cn2nnc3c2C(=O)c2nnn(Cc4ccc(NC(=O)CCN5CCOCC5)cc4)c2C3=O)cc1 | 13.3% (inactive)
Cc1sc2nc3[nH]/c(=C\c4ccc(Cl)cc4)c(=O)n3c(=O)c2c1C | 104% (inactive)
